UBC9 SUMO inh – inhibitors of in vitro SUMOylation cascade, primary screen, biochemical, HTRF, uHTS | inhibition, % at 35 µM | HTRF SUMOylation assay, SAE1/SAE2 + UBC9 | hit rate 0.36% among 290,000; in the data active means inhibition above about 50%, passing the limit was not always enough
p97 ATPase inh – inhibitors of human p97 ATPase, primary screen, biochemical; inhibition, % at 8 µM; recombinant p97 ATPase, Kinase-Glo ATP luminescence, 3 h; hit rate 0.42% among 220,000; in the data active means inhibition above about 15%;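 further: 0% = DMSO vehicle and 100% = wells lacking enzyme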
HDAC3 inhib – HDAC3 deacetylase inhibitors, primary screen, biochemical, fluorescence, cell-free homogeneous | Histone deacetylase 3 (Homo sapiens), O15379 | recombinant HDAC3, fluorogenic peptide/trypsin coupled | inhibition, % at 8.3 µM | hit rate 0.15% among 320,000 | AID 2718, 2010; in the data active means inhibition above about 26%, passing the limit was not always enough
G6PDH CS – L. mesenteroides G6PDH inhibitors, counter-screen for G6PDH-coupled screening assays, biochemical, Leuconostoc mesenteroides enzyme; glucose-6-phosphate dehydrogenase [Leuconostoc mesenteroides]; Purified L. mesenteroides G6PDH, diaphorase/resazurin coupled fluorescence, 45 min; inhibition, % at 5 µM; hit rate 0.12% among 200,000; in the data active means inhibition above about 50%
PfM18AAP inh-1 – PfM18AAP inhibitors, malaria aminopeptidase, primary screen, biochemical, QFRET, recombinant enzyme | M18 aspartyl aminopeptidase (Plasmodium falciparum 3D7) | H-Glu-NHMec fluorogenic cleavage | inhibition, % at 7.35 µM | hit rate 1.2% among 290,000 | AID 1822, 2009;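 active means inhibition above the campaign mean inhibition over all tested compounds plus 3 SD, cut at about 28% in these data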;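 further: 0% = plate median of test compound wells and 100% = 2 mM ZnCl2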
PHOSPHO1 inh – PubChem AID 1565 | recombinant PHOSPHO1, absorbance phosphatase assay | hit rate 1.1% among 290,000 | inhibition, % at 13.3 µM | Phosphoethanolamine/phosphocholine phosphatase (Homo sapiens), Q8TCT1; in the data active means inhibition above about 60%
Target sequence (Q8TCT1 whole entry, looked up): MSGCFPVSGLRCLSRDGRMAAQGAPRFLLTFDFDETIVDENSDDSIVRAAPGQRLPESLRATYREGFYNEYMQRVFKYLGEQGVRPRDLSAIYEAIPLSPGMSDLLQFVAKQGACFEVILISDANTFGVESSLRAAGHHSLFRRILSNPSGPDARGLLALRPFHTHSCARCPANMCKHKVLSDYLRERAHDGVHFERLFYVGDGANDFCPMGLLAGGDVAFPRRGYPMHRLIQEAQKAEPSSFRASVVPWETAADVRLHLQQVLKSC
PfM18AAP inh-2 – PfM18AAP inhibitors, malaria aminopeptidase, confirmation, biochemical, QFRET, recombinant enzyme, triplicate. shares compounds with PfM18AAP inh-1. inhibition, % at 7.35 µM. H-Glu-NHMec fluorogenic cleavage. hit rate 28% among 2,400;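 active means mean inhibition over replicate wells above the hit cutoff set for the earlier primary screen, cut at about 29% in these data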;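 further: 0% = median of test compound wells and 100% = 2 mM ZnCl2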
CTSL1 counter – cathepsin L1 inhibitors, retest, confirmation, counter-screen for PFM18AAP inhibitor project, biochemical, QFRET, triplicate; shares compounds with PfM18AAP inh-1; purified cathepsin L1, Z-Leu-Arg-MCA fluorescence; inhibition, % at 5.96 µM; 2,400 tested, under 10 active; AID 2178, 2009;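 active means average inhibition across replicates above the hit cutoff set in the earlier primary screen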;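 further: 0% = median of test compound wells and 100% = Z-Phe-Ala-diazomethylketone 1 µM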
Target sequence (P07711 whole entry, looked up): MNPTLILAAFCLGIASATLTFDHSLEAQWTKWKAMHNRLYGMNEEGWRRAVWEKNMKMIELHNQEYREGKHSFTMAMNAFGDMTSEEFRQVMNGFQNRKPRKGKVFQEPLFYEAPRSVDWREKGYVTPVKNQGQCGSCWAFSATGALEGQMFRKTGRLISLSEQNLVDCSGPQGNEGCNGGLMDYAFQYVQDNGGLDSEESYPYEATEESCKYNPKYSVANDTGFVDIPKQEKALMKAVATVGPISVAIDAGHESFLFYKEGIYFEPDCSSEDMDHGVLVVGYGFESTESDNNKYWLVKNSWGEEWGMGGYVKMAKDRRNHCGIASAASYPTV
Starred values were filed as active, the others as inactive; nt = no result given. The list is not random: actives were taken first. Their share in the collection is about 2.5%.

SMILES | UBC9 SUMO inh | p97 ATPase inh | HDAC3 inhib | G6PDH CS | PfM18AAP inh-1 | PHOSPHO1 inh | PfM18AAP inh-2 | CTSL1 counter
Cc1ccc(S(=O)(=O)N2CCOCC2)cc1C(=O)Nc1ccccc1N1CCOCC1 | nt | nt | -1 | nt | nt | nt | nt | nt
CCc1nnc(N/N=C/c2ccccc2Cl)n1N | -10 | 0 | nt | 5 | 39* | -5 | -53 | 0
COc1cc(CC(=O)NCCCc2ccccc2)cc(OC)c1OC | 17 | nt | -1 | nt | 1 | 18 | nt | nt
O=C(NNC(=O)c1ccc[nH]1)Nc1cccc(C(F)(F)F)c1 | -8 | 10 | -2 | nt | 53* | 42 | 22 | -5
CCC(=O)Nc1nc(-c2ccccc2)ns1 | 5 | -6 | -3 | -3 | 6 | 10 | nt | nt
O=c1c2ccccc2nc2ccc(NCc3ccco3)nn12 | 28 | 5 | -3 | 6 | 25 | 21 | nt | nt
COCCN=c1scc(-c2cccs2)n1/N=C/c1ccc(O)c(O)c1O | 1 | 2 | -4 | -7 | 42* | -2 | 12 | 4
CCN(CC)P(=O)(Nc1ccc([N+](=O)[O-])cc1)c1c(C)nn(CCC#N)c1NC(=O)c1ccc(Cl)cc1 (centres undefined) | 9 | nt | 1 | nt | 58* | 24 | 8 | -1
Cc1ccc(Nc2ccc(C(=O)O)cc2N)cc1 | 18 | -3 | -9 | 0 | 55* | 13 | 4 | 7
O=C(O)c1ccc(Cl)c(NCc2cccs2)c1 | -11 | nt | -1 | nt | -1 | nt | nt | nt
CC1CCC/C(=N/Nc2nc3ccccc3s2)C1 (centres undefined) | 3 | 3 | 7 | 6 | 39* | 13 | -18 | -4
O=C(NC(=S)NNS(=O)(=O)c1ccccc1)c1ccc([N+](=O)[O-])cc1 | 6 | 6 | 0 | -10 | 50* | -17 | -9 | 4
CCOC(=O)CSc1nc2c(c(=O)[nH]c(=O)n2C)n1CCc1ccccc1 | 14 | -4 | -70 | 5 | -6 | -14 | nt | nt
Cc1cccc(/C=C/C(=O)c2cc(Br)ccc(=O)c2O)c1 | 18 | 5 | 7 | 2 | 49* | -6 | -21 | 4
CN1C2=C(C(=O)CC(C)(C)C2)C(c2cccs2)C2=C1CC(C)(C)CC2=O | nt | nt | -2 | nt | nt | nt | nt | nt
CCOC(=O)c1cnc(SSc2ncc(C(=O)OCC)c(N)n2)nc1N | 4 | nt | 6 | nt | 64* | -46 | 44* | 2
COc1ccc(OCCCC(=O)Nc2ccc3c(c2)OCCO3)cc1 | 2 | 0 | -7 | 2 | 3 | 0 | nt | nt
CN(C)c1ccc(NC(=S)c2ccc3ccccc3n2)cc1 | 5 | nt | 5 | nt | 35* | 7 | 22 | -4
CCOC(=O)Nc1ccc(S(=O)(=O)Nn2cnnc2)cc1 | -9 | 11 | -3 | 7 | 41* | 13 | 47* | -1
CC[n+]1c(C)sc2cc(C)ccc21 | 25 | 1 | 4 | 8 | 47* | -3 | -34 | 1
CC[n+]1c(/C=C(/C)SC)sc2ccccc21 | 5 | 2 | 6 | -2 | 49* | 3 | -52 | -4
COc1ccc(-c2c(-c3cc(OC)cc(OC)c3)n(C)c3ccc(-c4ccc5[nH]ccc5c4)cc23)cc1 | nt | nt | -7 | nt | nt | nt | nt | nt
Cc1ccc(/C=C/C(=O)Nn2cnnc2)cc1 | 10 | 1 | -3 | -2 | 41* | 28 | 51* | -6
COc1ccc(OC)c(C2NC(=O)c3sc(=S)n(-c4ccccc4)c3N2)c1 (centres undefined) | 34 | -1 | 5 | 16 | -1 | -35 | nt | nt
CC(=O)N/C(=C/c1ccc([N+](=O)[O-])cc1)C(=O)O | 15 | 5 | 5 | 3 | 32* | 37 | -37 | -3
SMILES | UBC9 SUMO inh | p97 ATPase inh | HDAC3 inhib | G6PDH CS | PfM18AAP inh-1 | PHOSPHO1 inh | PfM18AAP inh-2 | CTSL1 counter
O=c1[nH]c(=S)[nH]nc1Cc1ccccc1 | 28 | -3 | 3 | 15 | 38* | 49 | -30 | -7
COc1ccc(-c2noc(CCC(=O)NCCc3ccccc3)n2)cc1 | 16 | nt | 1 | nt | 5 | 20 | nt | nt
Cc1c(C)n(Cc2ccccc2)c2ncnc(NN)c12 | 19 | nt | 0 | nt | 34* | 16 | -3 | -10
CCN(CC)C(=O)Cn1nc(-c2ccc(Cl)cc2)c2ccccc2c1=O | 18 | nt | -6 | nt | -9 | 38 | nt | nt
COc1cccc(CNCc2ccco2)c1O | 3 | nt | nt | nt | 12 | 3 | nt | nt
c1ccc(-c2cc(-c3ccc(N4CCOCC4)cc3)nc3ccccc23)cc1 | 24 | 3 | -10 | 4 | -4 | -1 | nt | nt
COC(=O)c1ccc(NC(=O)C2CCCN2C(=O)OCc2ccccc2)cc1 (centres undefined) | 12 | nt | -3 | nt | -4 | 34 | nt | nt
CCCC(=O)N(c1ccc2oc(=O)sc2c1)S(=O)(=O)c1cccs1 | -28 | 3 | 7 | 2 | 37* | 95* | -14 | -1
CCC/C=N/Nc1nnc(Cc2ccc(OC)c(OC)c2)c(=O)[nH]1 | 6 | nt | 4 | nt | 32* | 44 | -29 | -5
O=C(N/N=C/c1c[nH]c2ccccc12)c1ccn(Cc2ccc(Cl)cc2Cl)n1 | 3 | 13 | -2 | 11 | 0 | 38 | nt | nt
NC(=O)C1(c2ccccc2)OC1c1ccccc1 (centres undefined) | nt | nt | 5 | nt | nt | nt | nt | nt
COc1cc(/C=C/C(=O)O)cc(S(=O)(=O)Nc2ccc3nc(C)sc3c2)c1OC | 23 | 1 | 2 | nt | 38* | 30 | -6 | 2
Cc1ccc(-c2cn(-c3ccccc3F)c(=S)[nH]2)cc1 | 4 | nt | 6 | nt | 10 | 6 | nt | nt
Nn1cnnc1N/N=C/c1ccccc1C(F)(F)F | 10 | nt | 8 | nt | 48* | nt | -31 | 2
Cc1cc(C)n2nc(C(=O)OCC(=O)N3CC(C)CC(C)C3)nc2n1 (centres undefined) | nt | nt | -3 | nt | nt | nt | nt | nt
Cc1ccc(Sc2c(C)[nH]n(C(C)(C)C)c2=O)cc1 | 0 | 4 | -7 | 11 | 7 | 52 | nt | nt
O=C(O)/C=C/C(=O)NCc1cn(-c2ccccc2)nc1-c1cccc(Br)c1 | -21 | -2 | 5 | -2 | 36* | -13 | -35 | -2
Cc1cc(C)c2c(N)c(C(=O)c3ccc(Cl)cc3)sc2n1 | 6 | 9 | -1 | 1 | -4 | -7 | nt | nt
COc1ccc(/C(C)=N/Nc2nc3ccccc3nc2C)cc1 | 10 | 4 | 7 | nt | 56* | 24 | -14 | 3
O=C(NCCC1=CCCCC1)c1ccc(-n2cncn2)c([N+](=O)[O-])c1 | nt | nt | -4 | nt | nt | nt | nt | nt
